Results filed as inconclusive are left out. Unmarked numbers belong to inactive results. The source made the active and inactive calls. The call rests on the fitted dose curve; in most records, active means well fitted inhibition curve with a large enough effect; inconclusive means small, poorly fitted or top-dose-only effect; inactive means flat fitted curve, though single readings scatter.
Assay: CHOP2 Reporter Counterscreen Assay for Inhibitors of Ubiquitin-specific Protease USP2a;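 further: activated enterokinase alone at 50 pM in a cell-free format rather than USP2a or CHOP2; nearly all actives have a fitted effect of over 55% in size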
Conditions: purified enterokinase, fluorogenic substrate, 485/531 nm; series mostly up to 38.3 µM; activity change, negative = inhibition: at the top concentration
In short: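 Fluorescence (485/531 nm) read 10 min after adding 25nM reporter substrate to 50 pM activated EK preincubated 30 min RT with compound; Tris pH 8.0/CaCl2/CHAPS buffer. Data normalized to buffer-alone inhibition; concentration-response curves fitted.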
On the % scale 0 is the no-effect control and ±100 the full control effect; potency means the concentration at half of the fitted maximal effect.

In order of falling “activity change, negative = inhibition” value:
1. Cc1ccc(SCC(=O)NCC(C)C)cc1  6.35%
2. CCOC(=O)c1ccc(NC(=O)C2=C(C)Nc3nc(CCCO)nn3C2c2cccc(C)c2)cc1 (stereo not given)  5.85%
3. Cc1ccc2[nH]c(=O)c(COC(=O)c3ccccn3)cc2c1  5.1%
4. Cn1c(=O)c2c(nc(CN3CCN(C(=O)c4ccco4)CC3)n2CCCc2ccccc2)n(C)c1=O  4.23%
5. Cc1ccc(-c2c(C)n([O-])c3c([n+]2=O)CCC3)o1  3.46%
6. COc1cccc(/C=N/n2c(SC)nnc2-c2ccccc2)c1O  3.06%
7. CCCOc1ccc(/C=C2\SC(=S)N(CC3CCCO3)C2=O)cc1 (stereo not given)  2.45%
8. Cc1csc(NC(=O)CCn2c(=O)sc3ccccc32)n1  2.39%
9. Cn1c(C(=O)N2CCN(Cc3ccc4c(c3)OCO4)CC2)cc2sccc21  2.17%
10. Cc1ccc(C(=O)NCc2ccc3c(c2)OCO3)cc1N1CCCC1=O  2.1%
11. CC1(C)CC(=O)C2=C(C1)N(Cc1ccco1)C(=O)NC2(C(F)(F)F)C(F)(F)F  1.05%
12. CCCn1c(N2CCN(Cc3cccc(C)c3)CC2)nc2c1c(=O)[nH]c(=O)n2C  0.66%
13. Cc1ccc2c(c1)c1c3n2CCN(C(=O)Cn2c(-c4ccccc4)noc2=O)C3CCC1 (stereo not given)  0.405%
14. Cc1c(NC(=O)C2CCCN(S(=O)(=O)c3cnc[nH]3)C2)c(=O)n(-c2ccccc2)n1C (stereo not given)  0.344%
15. Cc1cc(C(=O)Nc2ccccc2N2CCOCC2)c2ccccc2n1  0.16%
16. CC1=NN(C(=O)c2csc(C)c2C)C(O)(C(F)(F)F)C1 (stereo not given)  0.112%
17. Cn1c(C(=O)NCCN2CCOCC2)cc2c(=O)n(C)c3ccccc3c21  -0.0744%
18. Cc1c(NC(=O)C2CCCN2S(=O)(=O)c2ccc(Cl)cc2)c(=O)n(-c2ccccc2)n1C (stereo not given)  -0.392%
19. COc1ccc(-c2nc(Cn3c(SCc4ccc(F)cc4)nc4ccncc43)c(C)o2)cc1OC  -0.398%
20. Cc1nn(CC(=O)Nc2cccc(S(N)(=O)=O)c2)c(C)c1[N+](=O)[O-]  -0.506%
21. O=C(Nc1nnc(-c2ccco2)s1)C1CCCCC1  -0.811%
22. CC(C)C(=O)Nc1ccc(C(=O)N2CCCCCC2)cc1  -0.838%
23. CC(C)OCCCNC(=O)c1c(N)n(/N=C/c2ccccn2)c2nc3ccccc3nc12  -2.23%
24. COC(=O)[C@@]12CCCCN1[C@H](c1ccc(-c3ccc(Cl)c(Cl)c3)cc1)[C@H]1C(=O)N(C)C(=O)[C@H]12  -3.03%
25. CCOc1ccc2nc(NC(=O)Nc3ccccc3)sc2c1  -4.34%
26. COc1ccc(-c2noc(CSc3nnc(Cc4ccccc4)n3-c3ccc(Cl)cc3)n2)cc1  -4.97%
27. CCOC(=O)C(=O)Nc1nc(-c2ccc3c(c2)CCN3C(=O)C2CC2)c(C)s1  -5.35%
28. COc1cc(C(c2c(C)[nH][nH]c2=O)c2c(C)[nH][nH]c2=O)ccc1OCc1ccc([N+](=O)[O-])cc1  -5.71%
29. CCOc1ccc(-c2ccc(/C=C3/C(=N)N4C(C)=CSC4=NC3=O)o2)c([N+](=O)[O-])c1  -15.5%
30. C[C@@H]1CC[C@]2(C(=O)O)CC[C@]3(C)C(=CCC4[C@]56CC[C@@](O)(OC5)C(C)(C)C6CC[C@]43C)C2[C@H]1C (stereo not given in full)  -24.5%

For `CCOc1ccc(C=NNc2ccc(S(=O)(=O)Nc3ccccc3C(=O)O)cc2[N+](=O)[O-])cc1`, the Potency was 11.2 µM (active).
With `O=C(CSc1nnnn1-c1ccc(F)cc1)c1ccc(O)c(O)c1` the Potency was 12.6 µM (active).
With `C#CCOCCOCCOCCNc1nc(N2CCN(C(=O)CCCCCCCCCCNC(=O)[C@H](CO)n3cc(CCCSC)nn3)CC2)nc(N2CCN(C(=O)CCCCCCCCCCNC(=O)[C@H](CCCN=C(N)N)n3cc(C[C@@H](C)CC)nn3)CC2)n1` the Potency was 3.98 µM (active).
With `O=C1COc2ccc(C(=O)COC(=O)/C=C/c3ccc(Br)o3)cc2N1` the Potency was 2.82 µM (active).
In the case of `CCCCCCCCCCOC(=O)Cn1c(COc2ccccc2C)[n+](C)c2ccccc21`, the Potency is reported as 5.62 µM (active).
With `Cc1cc(/C=C2\C(=N)N3N=C(c4ccco4)SC3=NC2=O)c(C)n1Cc1ccccc1` the Potency was 7.08 µM (active).
For `O=C(Nc1ccncc1)c1ccc(S(=O)(=O)Nc2ccccc2)cc1`, the Potency was 3.55 µM (active).
For `CC1=NN(c2ccc(C(=O)O)cc2)C(=O)/C1=C\c1ccc(OC(=O)c2cccs2)cc1`, the Potency was 3.55 µM (active).
In the case of `COC(=O)c1[nH]c2ccc(C)cc2c1NC(=O)CN1CCCc2ccccc21`, the Potency is reported as 10 µM (active).
For `CCCCCCCCCCC[N+](C)(C)CC/C=C1/c2ccccc2Sc2ccc(Cl)cc21`, the Potency was 11.2 µM (active).
